Assay results as given in PubChem BioAssay (NCATS).
Records with an inconclusive call do not appear. The source made the active and inactive calls. Unless noted, calls come from the whole dose curve; as a rule, active = well fitted curve in the direction sought with a large enough effect; inconclusive = small, poorly fitted or top-dose-only effect, or another doubt; inactive = no such curve, though single readings can be large or run the other way.

test: NCATS anti-infectives library activity on the primary C. elegans qHTS viability assay (AID 1745855; calls by dose curve); conditions: C. elegans worm area imaging, day 7; at 41.8 µM (top of the series)
In short: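 GFP read-out by 488 nm laser cytometry at day 0, 3 and 7, gated on object perimeter, area and peak intensity, scored viability of PE254-GFP-FLuc worms exposed to compound in S medium with bacterial capsules at 21 °C.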

SMILES	outcome
CCOC(=O)[C@H]1O[C@@H]1C(=O)N[C@@H](CC(C)C)C(=O)NCCC(C)C	inactive
CCOc1nc2cccc(C(=O)O)c2n1Cc1ccc(-c2ccccc2-c2noc(=O)[nH]2)cc1	inactive
N[C@H]1C[C@H]1c1ccc(-c2cccc(O)c2)cc1	inactive

test: Viability counterscreen for antagonist of constitutive androstane receptor (CAR) against the NCATS DSHEA and TCM libraries (AID 1794837); conditions: CAR reporter cell line viability counterscreen, qHTS; series mostly up to 40 µM;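 note: compound exposure lasted 24 h before viability reading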
In short: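 Viability was measured by CellTiter-Fluor fluorescence (405/540 nm, 1 hr) in HepG2-CYP2B6-hCAR cells. Cells were co-treated 24 hr with 48 uM CITCO (final), antagonist mode, and test substances.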

SMILES	outcome
CC1=C(/C=C/C(C)=C/C=C/C(C)=C/C=C/C=C(C)/C=C/C=C(C)/C=C/C2=C(C)CCCC2(C)C)C(C)(C)CCC1	inactive
CCCCCCCC(=O)O	inactive
C[C@H]1[C@H](C)CC[C@]2(C(=O)O)CC[C@]3(C)C(=CC[C@@H]4[C@@]5(C)C[C@@H](O)[C@H](O)[C@@](C)(CO)[C@@H]5CC[C@]43C)[C@H]12	inactive
CC1=C(/C=C/C(C)=C/C=C/C(C)=C/CO)C(C)(C)CCC1	inactive
